The campaign covered roughly 94,000 compounds. About 20 (0.02%) were called active. Not shown: some 1% with an inconclusive outcome. Calls follow the shape of the dose curve; as a rule, active = well fitted activation curve with a large enough effect; inconclusive = small, poorly fitted or top-dose-only effect; inactive = flat fitted curve, though single readings scatter. A selection follows.
experiment: qHTS of alpha-syn Inhibitors: NCGC Sytravon Library Screen; conditions: S. cerevisiae alpha-synuclein toxicity rescue, BacTiter-Glo growth, 24 h; series mostly up to 46.1 µM
From the text: The goal of this project is to identify new chemical probes capable of reversing the toxicity associated with the Parkinson disease-related protein, alpha-synuclein. Compounds will be selected on their ability to restore growth in yeast cells expressing toxic levels of alpha-synuclein. These compounds will provide a complementary approach to deciphering the tangled mechanisms of toxicity and protection that we have uncovered through genome-wide genetic screens and are beginning to uncover in a large-scale proteomics analysis with mass spectroscopy. To this end, a miniaturized assay was developed to be screened against the Molecular Libraries Small Molecule Repository (MLSMR) to discover alpha-synuclein inhibitors. […] The phenotype of interest will be that of an Activator and this screen is run against the NCGC Sytravon Library collection. NIH Chemical Genomics Center [NCGC] NIH Molecular Libraries Probe Centers Network [MLPCN] MLPCN Grant: NS060957 Assay Submitter (PI): Susan Lindquist, Whitehead Institute/MIT
Dispense 2.5 microL yeast galactose medium per 1536-well plate, pin compound, dispense 2.5 microL alpha-synuclein expressing yeast in galactose medium at OD600=0.02 (pregrown in raffinose medium to mid-log phase) per well, incubate for 24 hr at 30 deg C, and cell growth will be measured using 5 microL of Bactiter/Glo reagent to entire plate and read using Luminescence Protocol in ViewLux.

Compound | outcome
CC(=O)Nc1ccc(C=CC(=O)c2ccc([N+](=O)[O-])cc2)cc1 | inactive
CC1CCCC(NC(=O)COC(=O)c2ccccc2C(=O)N(C)C2CCCCC2)C1C (centres undefined) | inactive
Cc1cc(=O)oc2c3c(cc(OCC(=O)NCCC(=O)N[C@@H](C)C(=O)O)c12)OC(C)(C)CC3 | inactive
COc1ccc(CN2C[C@H]3CON(C)[C@H]3C[C@H]2c2ccc(-c3cccc(F)c3)cc2)cc1 | inactive
O=C(COC(=O)CCc1ccc(S(=O)(=O)N2CCOCC2)cc1)Nc1cccc(Cl)c1 | inactive
CC(=O)NC1C(Oc2ccc(C=O)cc2)OC(COC(C)=O)C(OC(C)=O)C1OC(C)=O (centres undefined) | inactive
CCc1ccccc1OCC(=O)Nc1nnc(C2CC2)s1 | inactive
C=C(C)CNC(=O)c1ccc(OC2CCN(C(=O)COC)CC2)cc1 | inactive
COc1ccc(CCNC(=O)C(=O)NCC2CCCN2S(=O)(=O)c2cccs2)cc1OC (centres undefined) | inactive
CC1(C)OC(=O)C2=C(CC(c3ccccc3)OC2CCc2ccccc2)O1 (centres undefined) | inactive
CCOC(=O)C=Cc1ccc(C(=O)OCC)[nH]1 | inactive
CCOn1c(=O)c(=O)n(O)c2ccccc21 | inactive
COc1ccc(NS(=O)(=O)c2ccc(F)cc2F)cn1 | inactive
CC(C)CN(C(=O)COC(=O)c1ccc(Cl)c(N)c1)c1c(N)n(Cc2ccccc2)c(=O)[nH]c1=O | inactive
CC(=O)c1sc(N)nc1C | inactive
O=C1COc2ccc(S(=O)(=O)NCCc3ccc(Cl)cc3)cc2N1 | inactive
CCCCn1c(N)c(N(CC(C)C)C(=O)C2CSC3(C)CCC(=O)N23)c(=O)[nH]c1=O (centres undefined) | inactive
O=C(CN1C(=O)NC2(CCc3ccccc32)C1=O)NC1CCCCC1 (centres undefined) | inactive
Cc1cc(C)c(NC(=O)CN2C(=O)NC(Cc3ccccc3)C2=O)c(C)c1 (centres undefined) | inactive
O=C(O)c1ccccc1Cc1ccc(F)c2ccccc12 | inactive
CC(C)CCN1CCN(Cc2ccc(C(F)(F)F)cc2)CC1CCO (centres undefined) | inactive
Cc1ccc(C)c(OCCC(=O)OCC(=O)c2ccc3c(c2)NC(=O)CO3)c1 | inactive

Compound | outcome
CC(=O)Nc1ccc(NC(=O)CSc2ncnc3c2cnn3Cc2ccccc2)cc1 | inactive
CCCc1cc(=O)[nH]c(SCc2cc(=O)oc3c(C)c(C)ccc23)n1 | inactive
Cc1c(NC(=O)C(C)OC(=O)c2c3c(nc4ccccc24)CCC(C)C3)c(=O)n(-c2ccccc2)n1C (centres undefined) | inactive
Cc1cc(C(=O)CCC(=O)NNC(=O)c2ccccc2O)c(C)s1 | inactive
Cc1ccc(OCCC(=O)OCC(=O)N2c3ccccc3NC(=O)C2(C)C)cc1 | inactive
O=C(CN1CCOCC1)Nc1cccc([N+](=O)[O-])c1 | inactive
c1ccc(-c2nnc(N3CCOCC3)c3ccccc23)cc1 | inactive
CCOCc1nnc(NC(=O)CCS(=O)(=O)Cc2ccccc2)s1 | inactive
CCCC(C(=O)NC1CCCC1)N(C(=O)Cn1nnc(-c2ccc(C)o2)n1)c1cccc(O)c1 (centres undefined) | inactive
CCN(C(=O)CSc1nnnn1-c1ccccc1OC)C1CCS(=O)(=O)C1 (centres undefined) | inactive
O=c1[nH]c2ccc(S(=O)(=O)N3CCCC3)cc2[nH]1 | inactive
Cc1nnc(SCCCCSc2nnc(C)c(=O)[nH]2)[nH]c1=O | inactive
COc1ccc(N2CCN(C(=S)Nc3ccc(S(N)(=O)=O)cc3)CC2)cc1 | inactive
COc1ccc(/C=N/S(=O)(=O)c2ccccc2)cc1OC | inactive
Cc1ccc([C@H]2N[C@]3(CCCN(CC4CCCCC4)C3=O)[C@H]3C(=O)N(Cc4ccccc4)C(=O)[C@@H]23)cc1 | inactive
CCCCn1c(N)c(N(CCOC)C(=O)c2sc3ccccc3c2Cl)c(=O)[nH]c1=O | inactive
CC(=O)NCc1ccc(S(=O)(=O)NC2CCN(Cc3ccccc3)CC2)cc1 | inactive
CCN(CC(=O)Nc1c(F)cccc1F)C(=O)c1ccc(Sc2nncn2C)c([N+](=O)[O-])c1 | inactive
O=c1[nH]nc(SCCS(=O)(=O)c2ccc(F)cc2)n1-c1ccccc1C(F)(F)F | inactive
Cc1sc2nc(CSCC(=O)NC3CCCCC3)[nH]c(=O)c2c1C | inactive
CC1(C)C[C@H]2C3=CCC4[C@@]5(C)CC[C@H](O)[C@](C)(CO)C5CC[C@@]4(C)[C@]3(C)C[C@@H](O)[C@@]2(CO)[C@@H](O)[C@@H]1O (some centres undefined) | inactive
Cc1c(C(=O)NC(C)C2CC3CCC2C3)cccc1[N+](=O)[O-] (centres undefined) | inactive

Compound | outcome
O=C(CCNC(=O)c1ccc([N+](=O)[O-])cc1)NC1CCCCC1 | inactive
Cn1c(CSCC(=O)Nc2ccccc2)nnc1SCc1ccccc1 | inactive
Cc1cccc(N(CC(=O)N2CCCC2)S(C)(=O)=O)c1C | inactive
CN(C)C(CNC(=O)c1cc(Br)c(Br)s1)c1ccco1 (centres undefined) | inactive
Cc1ccc(CN2CCC(N3CCC(C(=O)NCC4CCCO4)CC3)CC2)o1 (centres undefined) | inactive
O=C(NCCS(=O)(=O)NCc1ccc(Cl)cc1)c1ccccc1 | inactive
CC1=C(C(=O)N2CCOCC2)CC(CC(=O)NCc2ccco2)C(=O)N1Cc1ccc(F)cc1 (centres undefined) | inactive
Cc1ccc(C)n1NC(=O)c1ccc([N+](=O)[O-])cc1 | inactive
COc1ccc(-c2cc(=O)oc3cc(OC(C)C(=O)NCC4CCC(C(=O)O)CC4)ccc23)cc1 (centres undefined) | inactive
CCOc1ccc(C(=O)CCC(=O)NC2=NCCS2)cc1 | inactive
O=C1N/C(=C/c2cccs2)C(=O)N1Cc1ccc(F)cc1 | inactive
C/C(COc1ccccc1)=N\NC(=O)c1nnn(-c2nonc2N)c1-c1ccc(C)cc1 | inactive
CCCCn1c(N)c(N(CC(C)C)C(=O)c2cccc(S(=O)(=O)N3CCN(C(C)=O)CC3)c2)c(=O)[nH]c1=O | inactive
O=C(c1ccc(C(F)(F)F)cc1)C1CCCN(C(=O)c2csnn2)C1 (centres undefined) | inactive
COc1ccc(/C=C/CN2CCN(Cc3ccc(C)cc3)C(CCO)C2)cc1 (centres undefined) | inactive
CCOc1ccc(S(=O)(=O)N2CCCC(C(=O)N3CCC(C(N)=O)CC3)C2)cc1Cl (centres undefined) | inactive
NS(=O)(=O)c1ccc(NC(=S)NNC(=O)c2cccs2)cc1 | inactive
O=C(COc1ccccc1O)NC1CCCC1 | inactive
CC1=C(C(=O)N2CCOCC2)CC(CC(=O)NCCN2CCOCC2)C(=O)N1CCC1=CCCCC1 (centres undefined) | inactive
COc1ccccc1C(=O)NC(=O)COC(=O)c1ccco1 | inactive

Reference: PubChem BioAssay AID1347070 (National Center for Advancing Translational Sciences (NCATS), 2019)
